Among the data in ChEMBL document CHEMBL1201862, “PubChem BioAssay data set” (2004) are Potency values, retold here.

The campaign covered roughly 350,000 compounds. About 700 (0.2%) were called active. The rule behind the calls is not given here. This excerpt belongs to a sample that is enriched for actives.

The target of this assay is RecQ-like DNA helicase BLM (Homo sapiens) (UniProt P54132). The experiment in a line: qHTS Assay for Inhibitors of Bloom's syndrome helicase (BLM). It counts as functional. Background: Quantitative high-throughput screening tests each substance at several concentrations.
Sequence of RecQ-like DNA helicase BLM (Homo sapiens) (P54132 whole entry): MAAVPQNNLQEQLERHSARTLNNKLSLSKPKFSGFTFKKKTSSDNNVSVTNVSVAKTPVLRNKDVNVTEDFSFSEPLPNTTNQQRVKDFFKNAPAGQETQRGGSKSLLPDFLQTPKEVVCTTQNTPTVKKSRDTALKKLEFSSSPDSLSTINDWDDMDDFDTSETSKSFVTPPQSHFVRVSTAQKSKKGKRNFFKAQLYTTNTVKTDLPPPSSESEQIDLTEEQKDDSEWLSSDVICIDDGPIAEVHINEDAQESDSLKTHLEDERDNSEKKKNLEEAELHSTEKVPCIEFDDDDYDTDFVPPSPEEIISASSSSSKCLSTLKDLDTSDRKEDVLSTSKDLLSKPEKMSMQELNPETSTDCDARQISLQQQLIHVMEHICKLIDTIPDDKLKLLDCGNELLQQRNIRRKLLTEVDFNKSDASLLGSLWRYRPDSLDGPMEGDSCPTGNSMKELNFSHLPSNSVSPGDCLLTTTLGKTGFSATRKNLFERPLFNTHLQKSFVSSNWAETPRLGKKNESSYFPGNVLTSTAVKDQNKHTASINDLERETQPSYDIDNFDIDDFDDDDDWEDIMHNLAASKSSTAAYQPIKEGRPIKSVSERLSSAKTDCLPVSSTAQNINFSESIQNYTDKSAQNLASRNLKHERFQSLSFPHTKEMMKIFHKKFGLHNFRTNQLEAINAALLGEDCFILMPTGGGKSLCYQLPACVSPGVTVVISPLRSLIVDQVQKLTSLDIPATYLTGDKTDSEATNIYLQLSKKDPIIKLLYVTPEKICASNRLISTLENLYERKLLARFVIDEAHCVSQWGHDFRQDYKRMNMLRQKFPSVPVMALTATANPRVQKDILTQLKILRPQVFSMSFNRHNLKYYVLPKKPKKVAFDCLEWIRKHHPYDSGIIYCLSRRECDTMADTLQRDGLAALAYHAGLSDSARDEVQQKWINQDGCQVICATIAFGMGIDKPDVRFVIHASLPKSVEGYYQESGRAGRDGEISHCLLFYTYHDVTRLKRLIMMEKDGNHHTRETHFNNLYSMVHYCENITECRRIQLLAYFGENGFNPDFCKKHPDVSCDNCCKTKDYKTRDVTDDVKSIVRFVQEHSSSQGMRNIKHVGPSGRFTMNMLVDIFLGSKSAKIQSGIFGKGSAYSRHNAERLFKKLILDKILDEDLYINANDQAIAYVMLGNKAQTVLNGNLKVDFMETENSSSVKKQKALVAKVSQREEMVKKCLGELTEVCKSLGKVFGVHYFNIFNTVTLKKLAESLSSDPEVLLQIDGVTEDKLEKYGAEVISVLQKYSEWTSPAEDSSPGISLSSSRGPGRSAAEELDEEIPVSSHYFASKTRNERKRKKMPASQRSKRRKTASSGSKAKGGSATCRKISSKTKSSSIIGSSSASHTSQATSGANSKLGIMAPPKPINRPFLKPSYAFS
Consider `N[C@H](Cc1ccc(O)c(O)c1)C(=O)O`, for which the Potency was 28.2 µM (active).
